About 83,000 compounds went through this panel and 20% of them were active in at least one assay; those are over-represented in the sample as a whole.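 Note: values are percent growth. 100 is the growth of untreated cells, values between 100 and 0 indicate rising inhibition; between -100 and 0 indicates cell death.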 Calls of active or inactive are those of the source. How the source made its calls: active means growth percent below 10; inactive means the rest.
Columns and labels:
Assay in all cases: NCI-60 one-dose screen, 48 h (100 = growth as untreated, 0 = no growth, -100 = all killed)
[1] = system: SK-MEL-2 melanoma
[2] = system: EKVX NSCLC
[3] = system: SN12C renal
[4] = system: UO-31 renal
[5] = system: TK-10 renal
[6] = system: ACHN renal
[7] = system: CAKI-1 renal
[8] = system: A498 renal
[9] = system: CCRF-CEM leukemia
[10] = system: MOLT-4 leukemia; details: 10 µM unless noted

Measured: growth

Clc1ccc2c(NCCNC34CC5CC(CC(C5)C3)C4)ccnc2c1
active: [1]; 10 µM unless noted -88% | [2]; 10 µM unless noted -67.5% | [3]; 10 µM unless noted -74.5% | [4]; 10 µM unless noted -98.6% | [5]; 10 µM unless noted -94.7% | [6]; 10 µM unless noted -95.8% | [7]; 10 µM unless noted -80.8% | [8]; 10 µM unless noted -94.2% | [9]; 10 µM unless noted 4.53% | [10] -23.1%

CC/C(=C(/c1ccc(O)cc1)c1ccc(OCCN(C)C(=O)COCCOCCNC(=O)Cc2ccc3c(c2)CN([C@@H]2CCC(=O)NC2=O)C3=O)cc1)c1ccccc1
inactive: [1]; 1 µM 95.4% | [1]; 10 µM 64.1% | [3]; 1 µM 88.7% | [3]; 10 µM 53.5% | [4]; 1 µM 91.6% | [4]; 10 µM 89.4% | [5]; 1 µM 101% | [5]; 10 µM 89.2% | [6]; 1 µM 102% | [6]; 10 µM 106% | [7]; 1 µM 99.8% | [7]; 10 µM 101% | [8]; 1 µM 119% | [8]; 10 µM 115% | [9]; 10 µM 16.7%
active: [9]; 1 µM -11%

O=C(c1ccc(O)cc1)C1[C@H](c2ccc(Cl)cc2)[C@@H](c2ccccc2)NC12C(=O)Nc1ccc(Br)cc12 (some centres undefined)
active: [1]; 10 µM unless noted -76.1% | [2]; 10 µM unless noted -5.33% | [3]; 10 µM unless noted -92.6% | [4]; 10 µM unless noted -25.7% | [5]; 10 µM unless noted 1.72% | [6]; 10 µM unless noted 0.788% | [7]; 10 µM unless noted 3.93% | [8]; 10 µM unless noted -15.5% | [9]; 10 µM unless noted -11.1% | [10] -34.2%

O=C(/C=C1\C(=O)N(Cc2ccccc2)c2ccccc21)c1cc2ccccc2oc1=O
inactive: [1]; 10 µM unless noted 109% | [2]; 10 µM unless noted 79.6% | [3]; 10 µM unless noted 93% | [4]; 10 µM unless noted 42.9% | [5]; 10 µM unless noted 84.6% | [6]; 10 µM unless noted 17.9% | [7]; 10 µM unless noted 69.9% | [8]; 10 µM unless noted 144% | [9]; 10 µM unless noted 43.6% | [10] 31.9%

O=C(Nc1ccc(Br)cc1)Nc1ccc(-c2ccc3c(c2)NC(=O)/C3=C\c2ccc[nH]2)cc1
inactive: [1]; 10 µM unless noted 36.7% | [2]; 10 µM unless noted 42.3% | [3]; 10 µM unless noted 52.5% | [4]; 10 µM unless noted 20.6% | [5]; 10 µM unless noted 52.3% | [6]; 10 µM unless noted 30% | [7]; 10 µM unless noted 31.1% | [8]; 10 µM unless noted 105% | [9]; 10 µM unless noted 25.3% | [10] 35.6%

CC/C(=C(\c1ccc(O)cc1)c1ccc(OCCN(C)C(=O)COCCNC(=O)Cc2ccc3c(c2)CN([C@@H]2CCC(=O)NC2=O)C3=O)cc1)c1ccccc1
inactive: [1]; 1 µM 82.5% | [1]; 10 µM 56.8% | [2]; 1 µM 103% | [2]; 10 µM 92.1% | [3]; 1 µM 73.9% | [3]; 10 µM 38.1% | [4]; 1 µM 92% | [4]; 10 µM 91.6% | [5]; 1 µM 105% | [5]; 10 µM 84.2% | [6]; 1 µM 104% | [6]; 10 µM 102% | [7]; 1 µM 99.2% | [7]; 10 µM 90.1% | [8]; 1 µM 117% | [8]; 10 µM 98.2%
active: [9]; 1 µM -2.66% | [9]; 10 µM -7.62%

Cc1ccc(C(=O)Nc2cc(-c3ccccc3)cc(C(F)(F)F)c2)cc1C#Cc1cnc2cccnn12
inactive: [1]; 10 µM unless noted 58.7% | [2]; 10 µM unless noted 63% | [3]; 10 µM unless noted 65.9% | [4]; 10 µM unless noted 56.5% | [5]; 10 µM unless noted 79.3% | [6]; 10 µM unless noted 59.9% | [7]; 10 µM unless noted 70.4% | [8]; 10 µM unless noted 133% | [9]; 10 µM unless noted 38.1% | [10] 35.5%

O=C1N/C(=N\c2nccs2)S/C1=C\c1ccc([N+](=O)[O-])cc1
active: [9]; 10 µM unless noted -0.568%
inactive: [1]; 10 µM unless noted 16.8% | [2]; 10 µM unless noted 14.3% | [3]; 10 µM unless noted 11.9% | [4]; 10 µM unless noted 12.6% | [5]; 10 µM unless noted 31.9% | [6]; 10 µM unless noted 11.3% | [7]; 10 µM unless noted 18.8% | [8]; 10 µM unless noted 33.8% | [10] 11.9%

CS(=O)(=O)Nc1cc(-c2ccc3ncnc(N4CCc5cc(F)c(Cl)cc54)c3c2)cnc1Cl
inactive: [3]; 10 µM unless noted 19.3% | [9]; 10 µM unless noted 16.7%
active: [1]; 10 µM unless noted -31.6% | [2]; 10 µM unless noted -23% | [4]; 10 µM unless noted 5.68% | [5]; 10 µM unless noted -1.98% | [6]; 10 µM unless noted 9.43% | [7]; 10 µM unless noted -8.1% | [8]; 10 µM unless noted -36.5% | [10] -47.4%

Oc1cncc(-c2ccc3ncnc(N4CCc5cc(F)c(Cl)cc54)c3c2)c1
active: [8]; 10 µM unless noted -1.41%
inactive: [1]; 10 µM unless noted 66.4% | [2]; 10 µM unless noted 59.2% | [3]; 10 µM unless noted 44.2% | [4]; 10 µM unless noted 35.7% | [5]; 10 µM unless noted 78.8% | [6]; 10 µM unless noted 46% | [7]; 10 µM unless noted 41.5% | [9]; 10 µM unless noted 76.2% | [10] 57.6%

Nc1nn2c(-c3cc4cc(Br)ccc4oc3=O)ccnc2c1N=Nc1ccc(S(N)(=O)=O)cc1
inactive: [1]; 10 µM unless noted 94.6% | [2]; 10 µM unless noted 91.9% | [3]; 10 µM unless noted 74% | [4]; 10 µM unless noted 76.6% | [5]; 10 µM unless noted 114% | [6]; 10 µM unless noted 95.7% | [7]; 10 µM unless noted 81% | [8]; 10 µM unless noted 149% | [9]; 10 µM unless noted 82.3% | [10] 89.9%

Reference: PubChem BioAssay (NCI)
